# Screens as filed in PubChem.
# Hits are enriched below; roughly 10% of the tested compounds scored in any of these assays.
# Six1-Eya2 inh: blocks human Six1 binding to Eya2 | Q15475+O00167 | AlphaScreen GST-Six1/His-Eya2 binding, biochemical; stronger effect = lower value | activity change, % (concentration not given with the values) | 0.56% of 360,000 active; in the data active = activity change below about -65%; inconclusive = mostly about -30% to -63%; also: % is scaled to controls: 0 for no effect and ±100 for the full control effect
#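 AlphaScreen with GST-Six1 and His-Eya2 (5X mix: 250 nM and 500 nM), glutathione donor and nickel acceptor beads; buffer 50 mM Tris pH 8.0, 300 mM NaCl, 1 mM TCEP; 1 h at 37 C in the dark.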
# BAZ2B inh: inhibitors of human BAZ2B bromodomain. AlphaScreen BAZ2B-H3K14Ac peptide displacement. Potency, µM (doses to about 114 µM), inactives show top-dose activity change, negative = inhibition, hits mostly inhibitors. 4.4% of 360,000 active. AID 504333; also: potency is read from the fitted curve at half-maximal effect; % is scaled to controls: 0 for no effect and ±100 for the full control effect; nearly all actives have a fitted effect of over 60% in size
#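 BAZ2B (50 nM) with biotin-H3(5-23)K14Ac peptide (50 nM) in PBS pH 7.4, 0.01% Tween-20, preformed 30 min, then compound 30 min at room temperature; top concentration 110uM. AlphaScreen streptavidin donor/nickel chelate acceptor beads (10 ug/mL final), 20 min dark, signal read.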
# CtBP-E1A blk: inhibitors of CtBP/E1A interaction; AlphaScreen GST-E1A/His-CtBP binding, 1536-well; stronger effect = lower value; activity change, % (concentration not given with the values); 0.49% of 340,000 active; AID 651724; in the data active = activity change below about -65%; inconclusive = mostly about -30% to -63%; also: % is scaled to controls: 0 for no effect and ±100 for the full control effect
#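 AlphaScreen with 125 nM GST-E1A and 125 nM His-CtBP (5X stocks) in Tris pH 8.0, 300 mM NaCl, BSA, Tween 20, TCEP. Compounds preincubated 2 h at 37 deg C, then glutathione donor/nickel acceptor beads added for 1 h at 37 deg C in dark.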
# JMJD2A Tudor: blocks the human JMJD2A Tudor domain | O75164 | AlphaScreen JMJD2A-Tudor / H3K4me3 peptide binding | Potency, µM (series often up to 114 µM), without a hit: top-dose activity change, negative = inhibition, actives largely listed as inhibitors | 4.4% of 390,000 active; also: potency is read from the fitted curve at half-maximal effect; % is scaled to controls: 0 for no effect and ±100 for the full control effect; nearly all actives have a fitted effect of over 50% in size
# G9a block: G9a (human) methyltransferase inhibition. G9a H3K9 monomethylation, AlphaScreen, 2 h. 8.8% of 350,000 active. AID 504332. Potency, µM (doses to about 102 µM), inactives show at the top dose activity, negative = inhibition, usual class: inhibitors; also: potency is read from the fitted curve at half-maximal effect; % is scaled to controls: 0 for no effect and ±100 for the full control effect; nearly all actives have a fitted effect of over 75% in size
# Target sequence (Q96KQ7 913-1193 limits assumed): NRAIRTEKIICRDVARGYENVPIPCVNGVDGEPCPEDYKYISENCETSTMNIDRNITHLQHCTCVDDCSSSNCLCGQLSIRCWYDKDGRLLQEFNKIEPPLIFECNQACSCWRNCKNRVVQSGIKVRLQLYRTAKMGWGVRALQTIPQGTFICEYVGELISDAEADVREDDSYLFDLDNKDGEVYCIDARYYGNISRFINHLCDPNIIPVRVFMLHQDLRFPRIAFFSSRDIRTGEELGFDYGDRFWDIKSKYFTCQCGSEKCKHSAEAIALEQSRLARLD
#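 Readings reflect AlphaScreen signal from monomethyl-H3K9 antibody detection. HMT at 20 nM; substrate b-H3K9 500 nM; cofactor SAM 20 uM; 2 h RT reaction; compounds tested as titrations in qHTS with 15 min preincubation.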
# HP1b binding inh: inhibitors of HP1-beta chromodomain binding to methylated histone tails; P83916; AlphaScreen HP1-beta / biotin-H3K9me3 peptide binding; Potency, µM (titrated, usually from 114 µM), for inactives: at the top dose activity change, negative = inhibition, usual class: inhibitors; 0.56% of 390,000 active; also: potency is read from the fitted curve at half-maximal effect; nearly all actives have a fitted effect of over 70% in size
# Target sequence (P83916 whole entry, looked up): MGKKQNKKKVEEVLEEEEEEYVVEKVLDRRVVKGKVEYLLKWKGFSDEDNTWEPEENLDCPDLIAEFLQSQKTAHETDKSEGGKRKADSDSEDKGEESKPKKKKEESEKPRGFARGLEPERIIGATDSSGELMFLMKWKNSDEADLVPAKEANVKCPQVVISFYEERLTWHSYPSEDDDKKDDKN
#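 HP1-beta protein (50 nM final) preincubated 30 min at room temperature with biotinylated H3(1-18)K9me3 peptide (50 nM) in PBS pH 7.4, 0.01% Tween-20, then compound added for 30 min. AlphaScreen streptavidin donor/nickel chelate acceptor beads (10 ug/mL final), 30 min dark, luminescence read.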
# * marks the source's active call; other numbers are inactive results; ? = inconclusive; nt = no result given; ! = not confirmed by another sample; [ ] = dose if it differs, or a comment. Unless noted, calls follow the shape of the dose curve; as a rule, active = well fitted inhibition curve with a large enough effect; inconclusive = small, poorly fitted or top-dose-only effect; inactive = no such curve, though single readings can be large or run the other way.
SMILES,Six1-Eya2 inh,BAZ2B inh,CtBP-E1A blk,JMJD2A Tudor,G9a block,HP1b binding inh
Cc1ccc(C(=O)NCCc2nnc3ccc(N4CCCC4)nn23)cc1,2,-13%,3,-10%,nt,44%
O=C(Nc1ccc(Cl)cc1)[C@@H]1[C@@H]2C(=O)N(c3cccc(F)c3)C(=O)[C@@H]2[C@H]2C=CC=NN21,-7,-28%,-7,?,8.9µM*,-11%
O=C(Nc1cccc(-c2csc(Nc3ccc(Cl)cc3)n2)c1)c1cc([N+](=O)[O-])cc(C(F)(F)F)c1,-13,-13%,-6,-27%,-35%[59 µM],11%
CCn1c(SCC(=O)Nc2ccc(OC)c(OC)c2)nnc1-c1ccco1,-3,0%,nt,-14%,2%,22%
CCn1cc(C(=O)O)c(=O)c2cc(F)c(N3CCN(C(=O)Nc4ccccc4)CC3)cc21,-7,-7%,4,22µM*,40µM*,16%
COc1ccc(OCC(=O)N(Cc2sccc2C)C2CCS(=O)(=O)C2)cc1 (configuration not stated),3,?,1,-14%,71µM*!,52%
CCN(c1ccccc1)S(=O)(=O)c1ccc(OC)c(NC(=O)C2CC(=O)N(Cc3ccccc3)C2)c1 (configuration not stated),8,-27%,nt,-33%,56µM*,21%
Cc1ccc(-c2nc(NCCCN(C)C)c3ccccc3n2)cc1,-20,nt,-2,nt,nt,nt
CSc1cc2c(s1)c1cnn(Cc3cccc(N)c3)c(=O)c1n2C,nt,nt,nt,3.5µM*,nt,nt
O=C(Nc1ccc(N2CCOCC2)cc1)C1CCN(C(=O)OCc2ccccc2)CC1,-13,-2%,-12,-16%,40µM*,5%
COc1cccc(C(=O)N2CCCC(Nc3ccc(C)c(C)c3)C2)c1 (configuration not stated),-5,?,-11,?,22µM*,5%
Cc1ccc(CNc2ncnc3ccc(-c4c(C)noc4C)cc23)cc1,nt,nt,nt,-12%,nt,nt
CC(/C=C/C(=O)c1ccc(C)cc1)=C\c1ccccc1,6,30%,15,37%,9%[59 µM],109%
O=C(NC(=S)Nc1ccc2[nH]c(=O)[nH]c2c1)c1ccccc1F,-2,-4%,-1,-13%,nt,30%
c1ccc(SCCCCN2CCOCC2)cc1,5,-23%,nt,-13%,14%,14%
CC(C)c1ccc(C2C(C#N)=C(N)N3C(=C2C#N)Sc2ccccc23)cc1 (configuration not stated),nt,-10%[57.1 µM],nt,nt,35µM*,nt
COc1ccc2c(c1)C=C(C(=O)OCc1cccnc1)CO2,1,-28%,1,35µM*,-33%,-1%
O=C1OC(c2cccs2)=N/C1=C\c1ccc(-c2cccc(Cl)c2)o1,-17,?,-25,-29%,35µM*,8%
CCN1C(=O)/C(=C2/C=Cc3ccccc3N2C)OC1=S,-12,-29%,0,-25%[11.4 µM],20µM*,6%
CCOC(=O)c1c(S(=O)(=O)NCC(=O)Nc2ccc(F)cc2C)c(C)n(C)c1C,nt,0%,nt,-4%,-2%[59 µM],22%
Cc1ccc(S(=O)(=O)Nc2ccccc2[N+](=O)[O-])cc1,-2,nt,-3,nt,nt,nt
O=C(CSc1nnc(Cc2cc(=O)[nH]c(=O)[nH]2)n1-c1ccc(Cl)cc1)NC1CCCC1,2,0%,0,-14%,40µM*,41%
COc1ccc(Br)c2oc(SC)cc(=O)c12,?,?,?,-10%,40µM*,32%
CCOCCCNC(=O)C(c1ccc(Cl)cc1)N(Cc1ccc2c(c1)OCO2)C(=O)c1ccc(NC(C)=O)cc1 (configuration not stated),nt,-12%,nt,-7%,-12%[59 µM],37%
N#C/C(=C\c1ccccc1[N+](=O)[O-])C(=O)NCc1ccccc1,3,-23%,3,-27%,nt,14%
SMILES,Six1-Eya2 inh,BAZ2B inh,CtBP-E1A blk,JMJD2A Tudor,G9a block,HP1b binding inh
CCN(CC)C(=O)CSC1=C(C#N)C(c2ccco2)C(C(=O)OCCOC)=C(C)N1 (configuration not stated),-2,?,-1,79µM*!,25µM*,26%
COc1ccccc1CNC(=O)c1ccc(-c2ccccc2C(F)(F)F)o1,-16,-33%,nt,19%,?,54%
Cc1ccccc1S(=O)(=O)NC1OC(=O)C(Oc2ccccc2)=C1Br (configuration not stated),0,?,-18,-20%,50µM*,12%
CC/C(=N\Nc1nncc2ccccc12)c1ccc(F)cc1,-22,-14%,-19,-25%,40µM*,12%
CCOc1ccc(CCNC(=O)c2cc3c(=O)[nH]c4ccc(C)cc4c3s2)cc1OCC,nt,-17%,nt,-21%,3%[59 µM],20%
Cc1cc(C)c(S(=O)(=O)Nc2ccc3oc4c(c3c2)CCCC4)cc1C,nt,-29%,nt,?,?,17%
CCN(CC)c1ccc(NC(=O)c2cc(C)nc3c2c(C)nn3-c2ccc(C)cc2)c(C)c1,nt,9%[57.1 µM],nt,-5%,-44%[59 µM],26%
Cn1cccc1Cc1nnc(SCC(=O)Nc2ccccc2F)n1CCc1ccccc1,-3,?,-11,?,45µM*,-11%
COCCn1c(C)cc(O)c(C(c2ccccc2)N2CCN(C)CC2)c1=O (configuration not stated),nt,-1%,nt,-23%,?,15%[57 µM]
COCC(C)N=C1NN=C(c2cccs2)C(CC(=O)O)S1 (configuration not stated),-6,-31%,nt,-7%,50µM*,11%
C=CCc1ccc(OCC(O)CN2CCC(Cc3ccccc3)CC2)c(OC)c1 (configuration not stated),3,-29%,-10,-32%,?,-10%
O=C(N/N=C/c1ccccc1O)c1cc(=O)[nH]c2ccccc12,nt,50µM*,nt,nt,1%[59 µM],nt
CCN(CC)c1ccc(NC(=O)C2CC3CCC2C3)cc1 (configuration not stated),?,-68%,-15,79µM*,6.3µM*,?
COc1ccc(CNC(=O)C2CCCCN2S(=O)(=O)c2ccc(F)cc2)cc1 (configuration not stated),nt,1%,nt,-9%,2%[59 µM],-5%
COc1ccc(-c2noc(COc3cc(C)c(Br)c(C)c3)n2)cc1OC,nt,8%,nt,13%,18%[59 µM],47%
CC(=O)Nc1ccc(N2CCN(Cc3ccccc3)CC2)cc1,0,-19%,nt,-19%,-8%,17%
O=C(NCc1ccco1)c1ccccc1-c1nc(-c2ccccc2)no1,-3,56µM*,-8,-21%,-6%,-5%
CCN(CC)c1ccc(/C=N/NS(=O)(=O)c2ccc(C)c([N+](=O)[O-])c2)cc1,-17,?,8,35µM*,40µM*,?
CS(=O)(=O)Nc1cccc(-c2cn3c(n2)SCC3)c1,-28,-34%,nt,56µM*,-32%,?
Cc1cc(C(=O)COC(=O)c2ccc([N+](=O)[O-])o2)c(C)n1CC1CCCO1 (configuration not stated),-8,?,-1,-27%,45µM*,10%
CCc1cccc(NC(=O)C(CC(C)C)NS(=O)(=O)c2ccc3c(c2)oc(=O)n3C)c1 (configuration not stated),nt,-16%,nt,-13%,4%[59 µM],39%
